# Results filed as inconclusive are left out. Entries that show only a call come without a potency. The source made the active and inactive calls. Unless noted, the call rests on the fitted dose curve; in most records, active means well fitted curve in the direction sought with a large enough effect; inconclusive means small, poorly fitted or top-dose-only effect, or another doubt; inactive means no such curve, though single readings can be large; an effect the other way counts as inactive or inconclusive.
# Target: Pyruvate kinase (Leishmania mexicana) (UniProt Q27686)
# Assay: qHTS Validation Assay for Inhibitors of Leishmania Mexicana Pyruvate Kinase (AID 945)
# Settings: purified L. mexicana pyruvate kinase, enzyme activity, E451W mutant enzyme; series mostly up to 57.5 µM
# Method in brief: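 The enzyme is a highly purified E451W mutant of LmPYK used at 0.2 nM. It converts 0.5 mM PEP and 0.1 mM ADP over 1 h at room temperature; product ATP is quantified by luciferase luminescence relative to DMSO controls.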
# Sequence of Pyruvate kinase (Leishmania mexicana) (Q27686 2-499 E452W): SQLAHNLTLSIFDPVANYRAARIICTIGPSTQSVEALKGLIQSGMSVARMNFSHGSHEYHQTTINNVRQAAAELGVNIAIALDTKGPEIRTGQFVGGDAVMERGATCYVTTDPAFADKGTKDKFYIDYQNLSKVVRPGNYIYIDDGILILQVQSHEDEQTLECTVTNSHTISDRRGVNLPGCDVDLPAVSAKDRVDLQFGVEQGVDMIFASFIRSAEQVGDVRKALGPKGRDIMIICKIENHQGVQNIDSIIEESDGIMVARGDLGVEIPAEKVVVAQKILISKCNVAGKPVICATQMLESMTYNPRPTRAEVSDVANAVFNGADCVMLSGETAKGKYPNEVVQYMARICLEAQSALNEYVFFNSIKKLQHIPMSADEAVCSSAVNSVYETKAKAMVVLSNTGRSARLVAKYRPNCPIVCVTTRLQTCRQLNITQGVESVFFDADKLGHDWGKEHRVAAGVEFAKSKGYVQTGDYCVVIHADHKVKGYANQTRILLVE
row,SMILES,Potency
1,CCn1cc(C(=O)O)c(=O)c2cc3c(cc21)OCO3,inactive
2,COc1cc(Cc2cnc(N)nc2N)cc(OC)c1OC,inactive
3,CCCC(C(=O)OCCN(CC)CC)(c1ccccc1)c1ccccc1,inactive
4,Cc1ccc(S(=O)(=O)NC(=O)NN2CCCCCC2)cc1,inactive
5,CN(C)C(=O)Oc1cccc([N+](C)(C)C)c1,inactive
6,Cc1ccc(Cl)c(Nc2ccccc2C(=O)O)c1Cl,inactive
7,CCN(CC)CCOCCOC(=O)C1(c2ccccc2)CCCC1,inactive
8,CN(C)CCOC(=O)COc1ccc(Cl)cc1,inactive
9,Cc1nc2ccccn2c(=O)c1CCN1CCC(C(=O)c2ccc(F)cc2)CC1,inactive

# Tested on: not listed separately
# Assay: MultiTox-Fluor Cytotoxicity Assay - LYMP1-001 - Dead Cells (AID 946)
# Settings: LYMP1-001 lymphoblastoid cells, dead-cell protease fluorescence; series mostly up to 92.2 µM
# Method in brief: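 LYMP1-001 lymphoblastoid cells (2500/well) treated 16 h at 37 C. Dead-cell protease cleavage of bis-AAF-R110 read at Ex/Em 485/520. Normalized to DMSO and 15 uM tetraoctylammonium bromide; AC50 from Hill fits.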
row,SMILES,outcome
1,NC(=Nc1ccccc1)Nc1ccccc1,inactive
2,COc1cc(Cc2cnc(N)nc2N)cc(OC)c1OC,inactive
3,CCCCNC(=O)NS(=O)(=O)c1ccc(C)cc1,inactive
4,CCCCOCCOCCOCc1cc2c(cc1CCC)OCO2,inactive
5,COc1ccc(CN(CCN(C)C)c2ccccn2)cc1,inactive
6,O=c1[nH]c(=O)n([C@H]2C[C@H](O)[C@@H](CO)O2)cc1Br,inactive
7,Nc1nc(N)c2nc(-c3ccccc3)c(N)nc2n1,inactive

# Tested on: not listed separately
# Assay: MultiTox-Fluor Cytotoxicity Assay - LYMP1-001 - Live Cells (AID 947)
# Settings: LYMP1-001 lymphoblastoid cells, live-cell protease fluorescence viability; series mostly up to 92.2 µM
row,SMILES,outcome
1,NC(=Nc1ccccc1)Nc1ccccc1,inactive
2,COc1cc(Cc2cnc(N)nc2N)cc(OC)c1OC,inactive
3,CCCCNC(=O)NS(=O)(=O)c1ccc(C)cc1,inactive
4,CCCCOCCOCCOCc1cc2c(cc1CCC)OCO2,inactive
5,COc1ccc(CN(CCN(C)C)c2ccccn2)cc1,inactive
6,O=c1[nH]c(=O)n([C@H]2C[C@H](O)[C@@H](CO)O2)cc1Br,inactive
7,Nc1nc(N)c2nc(-c3ccccc3)c(N)nc2n1,inactive

# Tested on: not listed separately
# Assay: Cell Viability - LYMP1-002 - Assay at 16 hr (AID 948)
# Settings: LYMP1-002 lymphoblastoid cell viability; series mostly up to 92.2 µM
# Method in brief: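 LYMP1-002 human lymphoblastoid cells, 2500/well, were treated with compounds for 16 hr at 37 C in complete medium. Viability was read as intracellular ATP by CellTiter-Glo luminescence, and AC50 was derived from a Hill fit to concentration-response data.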
row,SMILES,outcome
1,NC(=Nc1ccccc1)Nc1ccccc1,inactive
2,COc1cc(Cc2cnc(N)nc2N)cc(OC)c1OC,inactive
3,CCCCNC(=O)NS(=O)(=O)c1ccc(C)cc1,inactive
4,CCCCOCCOCCOCc1cc2c(cc1CCC)OCO2,inactive
5,COc1ccc(CN(CCN(C)C)c2ccccn2)cc1,inactive
6,O=c1[nH]c(=O)n([C@H]2C[C@H](O)[C@@H](CO)O2)cc1Br,inactive
7,Nc1nc(N)c2nc(-c3ccccc3)c(N)nc2n1,inactive

# Target: Pyruvate kinase PKM (Homo sapiens) (UniProt P14618)
# Assay: qHTS Assay for Activators of Human Muscle Pyruvate Kinase (AID 954; active means well fitted curve in the direction sought with a large enough effect, not every such curve was filed as active)
# Settings: purified human muscle pyruvate kinase, luciferase-coupled luminescence, 1 h; series mostly up to 57.5 µM
# Method in brief: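 Compound pinned into substrate mix (0.5 mM PEP, 0.1 mM ADP), then 0.1 nM PKM2 added; 1 h, RT. Stop/detection luciferase reagent added, luminescence read. Normalized to no-inhibition and no-enzyme or reference-inhibitor controls.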
# Sequence of Pyruvate kinase PKM (Homo sapiens) (P14618 whole entry, looked up): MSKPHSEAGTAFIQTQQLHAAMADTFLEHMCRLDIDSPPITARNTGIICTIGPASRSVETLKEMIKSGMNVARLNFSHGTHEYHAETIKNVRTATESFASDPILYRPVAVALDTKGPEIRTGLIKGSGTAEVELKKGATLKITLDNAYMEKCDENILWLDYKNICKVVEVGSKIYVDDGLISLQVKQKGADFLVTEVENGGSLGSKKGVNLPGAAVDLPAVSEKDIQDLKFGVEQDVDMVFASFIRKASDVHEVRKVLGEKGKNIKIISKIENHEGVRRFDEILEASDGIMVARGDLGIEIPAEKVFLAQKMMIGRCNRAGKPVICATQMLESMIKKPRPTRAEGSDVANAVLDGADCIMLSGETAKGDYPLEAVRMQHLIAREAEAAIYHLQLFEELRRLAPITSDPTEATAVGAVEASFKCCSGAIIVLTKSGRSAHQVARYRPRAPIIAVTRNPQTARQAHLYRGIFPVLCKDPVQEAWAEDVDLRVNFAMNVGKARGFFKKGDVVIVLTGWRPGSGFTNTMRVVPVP
row,SMILES,outcome
1,CCn1cc(C(=O)O)c(=O)c2cc3c(cc21)OCO3,inactive
2,CCO/C([O-])=N/c1c[n+](N2CCOCC2)no1,inactive
3,COc1cc(Cc2cnc(N)nc2N)cc(OC)c1OC,inactive
4,CCCC(C(=O)OCCN(CC)CC)(c1ccccc1)c1ccccc1,inactive
5,CCCCNC(=O)NS(=O)(=O)c1ccc(C)cc1,inactive
6,Cc1ccc(S(=O)(=O)NC(=O)NN2CCCCCC2)cc1,inactive
7,CC(C)[N+](C)(CCOC(=O)C1c2ccccc2Oc2ccccc21)C(C)C,inactive
8,CN(C)C(=O)Oc1cccc([N+](C)(C)C)c1,inactive
9,Cc1ccc(Cl)c(Nc2ccccc2C(=O)O)c1Cl,inactive
10,CN/C(=C\[N+](=O)[O-])NCCSCc1ccc(CN(C)C)o1,inactive
11,CCN(CC)CCOCCOC(=O)C1(c2ccccc2)CCCC1,inactive
12,CN(C)CCOC(=O)COc1ccc(Cl)cc1,inactive
13,COc1ccc(CN(CCN(C)C)c2ccccn2)cc1,inactive
14,O=c1[nH]c(=O)n([C@H]2C[C@H](O)[C@@H](CO)O2)cc1Br,inactive
15,Nc1nc(N)c2nc(-c3ccccc3)c(N)nc2n1,inactive
16,Cc1nc2ccccn2c(=O)c1CCN1CCC(C(=O)c2ccc(F)cc2)CC1,inactive

# Tested on: not listed separately
# Assay: MultiTox-Fluor Cytotoxicity Assay - LYMP1-002 - Live Cells (AID 955)
# Settings: LYMP1-002 lymphoblastoid live-cell protease fluorescence viability; series mostly up to 46.1 µM
# Excerpt: NIH Chemical Genomics Center [NCGC]
# NIH Molecular Libraries Screening Centers Network [MLSCN]
# National Institutes of Environmental Health Sciences [NIEHS]
# National Toxicology Program [NTP]
# We have developed a 1536-well cell-based assay for quantitative high throughput screening (qHTS) against a number of cell lines to determine in vitro cytotoxicity of small molecules. This particular assay uses a human lymphoblastoid cell line (LYMP1-002) purchased from Coriell Institute.
# NCGC Assay Protocol Summary:
# The MultiTox-Fluor Cytotoxicity Assay (Promega) is a homogeneous method to simultaneously measure the relative number of live and dead cells in culture by detecting changes in cell membrane integrity. There are two fluorogenic peptide substrates in the assay reagent. Viable cells are determined when the cell-permeant substrate (GF-AFC) enters the cell and is cleaved by protease from live cells resulting in liberated fluorophore. This live-cell protease activity restricted to viable cells is proportional to cell number. The dead cells are determined by using fluorogenic cell-impermeant peptide substrate (bis-AAF-R110) which cleaved by dead cell proteases leaking from damaged cell membrane.
# Using the MultiTox-Fluor Cytotoxicity Assay, the relative number of live cells was measured in the lymphoblastoid cell line with complete culture medium following compound treatment for 16 hours. The assay was performed in opaque black Kalypsys 1536-well plates. In the screen, tetraoctylammonium bromide was used as positive control. Library compounds were measured for their ability to cause acute toxicity in the cell line, as reflected by a decrease in live cell protease activity, in a concentration-dependent manner. […] AC50 values were determined from concentration-response data modeled with the standard Hill equation.
# qHTS protocol for MultiTox-Fluor Cytotoxicity assay
# [Step] [Parameter] [Value] [Description]
# 1. Reagent; 5 uL; 2500 lymphoblastoid cells/well
# 2. Time; 5 hr; 37 C incubation
# 4. Controls; 23 nL; Tetraoctylammonium bromide 6.4pM to 92 uM
# 5. Time; 16 hr; 37 C incubation
# 6. Reagent; 5 uL; MuliTox-Fluor Assay reagent
# 7. Time; 60 min; Room Temperature
# 8. Detection; live-cell fluorescence (Ex/Em=405/510); EnVision plate reader
# Keywords: cell viability, cytotoxicity, lymphoblastoid cell line, fluorescence, NTPHTS, NTPHTS_NCGC, NIEHS, EPA, DSSTox, MLSMR, MLSCN, NIH Roadmap, qHTS, NCGC
row,SMILES,outcome
1,NC(=Nc1ccccc1)Nc1ccccc1,inactive
2,COc1cc(Cc2cnc(N)nc2N)cc(OC)c1OC,inactive
3,CCCCNC(=O)NS(=O)(=O)c1ccc(C)cc1,inactive
4,CCCCOCCOCCOCc1cc2c(cc1CCC)OCO2,inactive
5,COc1ccc(CN(CCN(C)C)c2ccccn2)cc1,inactive
6,O=c1[nH]c(=O)n([C@H]2C[C@H](O)[C@@H](CO)O2)cc1Br,inactive
7,Nc1nc(N)c2nc(-c3ccccc3)c(N)nc2n1,inactive

# Tested on: not listed separately
# Assay: MultiTox-Fluor Cytotoxicity Assay - LYMP1-002 - Dead Cells (AID 960); further: nearly all actives have a fitted effect of over 60% in size
# Settings: LYMP1-002 lymphoblastoid cells, dead-cell protease fluorescence; series mostly up to 46.1 µM
# Method in brief: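 Concentration-dependent increases in membrane-leaked protease activity are quantified in LYMP1-002 cells after 16 hr treatment; values are normalized against DMSO and tetraoctylammonium bromide (15 uM) controls and AC50 derived by Hill modeling.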
row,SMILES,Potency
1,NC(=Nc1ccccc1)Nc1ccccc1,inactive
2,COc1cc(Cc2cnc(N)nc2N)cc(OC)c1OC,inactive
3,CCCCNC(=O)NS(=O)(=O)c1ccc(C)cc1,inactive
4,CCCCOCCOCCOCc1cc2c(cc1CCC)OCO2,inactive
5,COc1ccc(CN(CCN(C)C)c2ccccn2)cc1,inactive
6,O=c1[nH]c(=O)n([C@H]2C[C@H](O)[C@@H](CO)O2)cc1Br,inactive

# Tested on: not listed separately
# Assay: MultiTox-Fluor Cytotoxicity Assay - LYMP1-003 - Dead Cells (AID 961); further: nearly all actives have a fitted effect of over 70% in size
# Settings: LYMP1-003 lymphoblastoid cells, dead-cell protease fluorescence; series mostly up to 92.2 µM
# Method in brief: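 LYMP1-003 human lymphoblastoid cells (2500/well) exposed to compound 16 h at 37 C in complete medium; dead-cell protease read with bis-AAF-R110 fluorescence (Ex/Em 485/520) after 60 min at room temperature. Normalized to DMSO and 15 uM tetraoctylammonium bromide; AC50 from Hill fit.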
row,SMILES,Potency
1,NC(=Nc1ccccc1)Nc1ccccc1,inactive
2,COc1cc(Cc2cnc(N)nc2N)cc(OC)c1OC,inactive
3,CCCCNC(=O)NS(=O)(=O)c1ccc(C)cc1,inactive
4,CCCCOCCOCCOCc1cc2c(cc1CCC)OCO2,inactive
5,COc1ccc(CN(CCN(C)C)c2ccccn2)cc1,inactive
6,O=c1[nH]c(=O)n([C@H]2C[C@H](O)[C@@H](CO)O2)cc1Br,inactive
7,Nc1nc(N)c2nc(-c3ccccc3)c(N)nc2n1,inactive

# Tested on: not listed separately
# Assay: MultiTox-Fluor Cytotoxicity Assay - LYMP1-003 - Live Cells (AID 962);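 further: cytotoxic hits lower the live-cell protease signal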
# Settings: LYMP1-003 lymphoblastoid cells, MultiTox-Fluor live-cell protease fluorescence; series mostly up to 92.2 µM
# Method in brief: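 Human lymphoblastoid line LYMP1-003 in complete culture medium, treated 16 hr with titrated compounds. Viable cells quantified via cell-permeant GF-AFC substrate fluorescence; AC50 derived by Hill fitting.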
row,SMILES,outcome
1,NC(=Nc1ccccc1)Nc1ccccc1,inactive
2,COc1cc(Cc2cnc(N)nc2N)cc(OC)c1OC,inactive
3,CCCCNC(=O)NS(=O)(=O)c1ccc(C)cc1,inactive
4,CCCCOCCOCCOCc1cc2c(cc1CCC)OCO2,inactive
5,COc1ccc(CN(CCN(C)C)c2ccccn2)cc1,inactive
6,O=c1[nH]c(=O)n([C@H]2C[C@H](O)[C@@H](CO)O2)cc1Br,inactive
7,Nc1nc(N)c2nc(-c3ccccc3)c(N)nc2n1,inactive

# From PubChem BioAssay (NCATS)
